# Reference: PubChem BioAssay (Tox21)
# Results filed as inconclusive are left out. A number with no mark means an inactive call. Active and inactive are the calls of the source. The call rests on the fitted dose curve; in most records, active means well fitted cell-killing curve with a large enough effect in the repeat runs; inconclusive means weak or mixed curves, or effect the other way; inactive means flat fitted curve, though single readings scatter.
# Assay: qHTS assay to identify small molecule agonists of the sonic hedgehog signaling (Shh) pathway - cell viability counter screen (AID 1259366); further: nearly all actives have a fitted effect of over 50% in size
# Details: NIH/3T3 Gli1-Luc viability, CellTiter-Fluor, 24 h; series mostly up to 92.4 µM; viability change, negative = cytotoxic: at the top concentration
# Text: National Center for Advancing Translational Sciences [NCATS]
# NIH Chemical Genomics Center [NCGC]
# U.S. Environmental Protection Agency [EPA]
# National Institutes of Environmental Health Sciences [NIEHS]
# National Toxicology Program [NTP]
# U.S. Food and Drug Administration [FDA]
# The sonic hedgehog (Shh) pathway is essential for normal embryonic development. Dysregulation of the Shh pathway can cause severe developmental defects in organs. Therefore chemicals that interfere with the pathway are potential developmental toxicants. A cell line designated 3T3Gli1-Luc (DMB/OARSA/CFSAN/FDA, Laurel, MD), a NIH/3T3 derived clone containing stably integrated Gli1-Luc reporter is used to detect chemical interference of the Shh pathway, by changes in the expression of the firefly Luc gene under the control of the Gli1 transcriptional response element. This cell line was used to screen Tox21 libraries for identifying and prioritizing the potential developmental toxicants that interfere Shh pathway. The cytotoxicity of the compounds was tested in parallel by measuring the cell viability using CellTiter-Fluor assay system (Promega, Madison, WI) in the same wells.
# Tox21 Assay Protocol Summary:
# 3T3 Gli1-Luc cells were dispensed at 2,000 per well in 5uL of culture medium into white solid bottom 1536-well plates (Greiner Bio-One, Monroe, NC) using a Multidrop Combi (Thermo Scientific, Waltham, MA) dispenser. The assay plates were incubated at 37 C and 5% CO2 for 4hr, and then 23nL of compounds dissolved in DMSO and positive control were transferred using a Pintool station (Wako, San Diego, CA). The assay plates were incubated at 37C and 5% CO2 for 24hr. For viability read, after 23hr of compound treatment, 1uL of CellTiter-Fluor reagent (Promega Corporation, Madison, WI) was added to each well of the assay plates using Flying Reagent Dispenser (FRD, Aurora Discovery, San Diego, CA) and incubated the assay plates at 37C for 1hr. The fluorescence signal was quantified using a ViewLux plate reader (Perkin Elmer, Shelton, CT).
# On the % scale 0 is the no-effect control and ±100 the full control effect; potency means the concentration at half of the fitted maximal effect.
Structure (SMILES),"viability change, negative = cytotoxic",Potency
O=C(NCC1CN(c2ccc(N3CCOCC3=O)cc2)C(=O)O1)c1ccc(Cl)s1 (stereo not given),2.19% [at 42.5 µM],–
O=CC1CC=CCC1 (stereo not given),0.34%,–
CCN(CC)CCNc1ccc(CNC=O)c2sc3ccc(OC)cc3c(=O)c12,0.826%,–
C[N+](C)(C)CCOC(=O)CCC(=O)OCC[N+](C)(C)C,1.49% [at 42.5 µM],–
Nc1ccccc1S(=O)(=O)c1ccccc1,-3.95%,–
CCCCCCCCCCCCCCCCOS(=O)(=O)O,0.911% [at 42.5 µM],–
COC(=O)c1ccc(I)cc1S(=O)(=O)NC(=O)Nc1nc(C)nc(OC)n1,-0.305%,–
CC(C)(O)c1ccc(CNC(=O)c2cccnc2Oc2ccc(F)cc2)cc1,1.55%,–
COC(C)OC,-0.791%,–
COc1cc2nc(Cl)nc(N)c2cc1OC,-2.32% [at 42.5 µM],–
CCCCc1nc2cccnc2n1Cc1ccc(-c2ccccc2-c2nnn[nH]2)cc1,–,15.4 µM (active)
C[C@@H](c1ncncc1F)C(O)(Cn1cncn1)c1ccc(F)cc1F (stereo not given in full),2.41% [at 42.5 µM],–
CCCCCCCC/C=C\CCCCCCCC(=O)OCC,6.14%,–
COc1ccnc(CS(=O)c2nc3ccc(OC(F)F)cc3[nH]2)c1OC (stereo not given),2.09% [at 42.5 µM],–
OCCN1CCN(CCCN2c3ccccc3C=Cc3ccccc32)CC1,–,11.9 µM (active)
NCC(=O)CCC(=O)O,-0.79% [at 42.5 µM],–
CC(C)CC(=O)C1C(=O)c2ccccc2C1=O,0.0404%,–
CCCCCCCCCCO[C@@H]1O[C@H](CO)[C@@H](O)[C@H](O)[C@H]1O,0.0726%,–
COc1ccc(C(=O)N2CCN(CC(=O)N3CCOCC3)CC2)cc1,-2.31% [at 42.5 µM],–
Clc1ccc2c(c1)CCc1cccnc1C2=C1CCNCC1,–,11.9 µM (active)

Structure (SMILES),"viability change, negative = cytotoxic",Potency
O=C(O)CNCC(=O)O,1.7% [at 8.39 µM],–
CCCOC(C(=O)OC1CCN(C)CC1)(c1ccccc1)c1ccccc1,–,13.3 µM (active)
Cc1ccc(C(C)OC(=O)C2(C)CCC(C(=O)O)C2(C)C)cc1 (stereo not given),-1.61% [at 42.5 µM],–
Nc1cccc(S(=O)(=O)c2cccc(N)c2)c1,-4.57%,–
CN(C)CCN(Cc1ccccc1)c1ccccn1,-1.19% [at 42.5 µM],–
CCCCCCCCCCCc1ccccc1,6.68%,–
CCCCCCCCCCCCCCCCCCOS(=O)(=O)O,-16.8%,–
Clc1ccc(Cn2c(CN3CCCC3)nc3ccccc32)cc1,-25.5% [at 42.5 µM],–
CCOCC(O)COc1ccc(NC(=O)CC[S+](C)C)cc1 (stereo not given),2.02% [at 42.5 µM],–
O=C1OC(=O)C2C3C=CC(C3)C12 (stereo not given),4.77%,–
CCOc1ccc(N=Nc2ccc(/C=C/c3ccc(N=Nc4ccc(OCC)cc4)cc3S(=O)(=O)O)c(S(=O)(=O)O)c2)cc1,–,30.2 µM (active)
COc1cc2nc(N(C)CCCNC(=O)C3CCCO3)nc(N)c2cc1OC (stereo not given),2.21% [at 42.5 µM],–
C=C(C)C(=O)OCCOCC,-3.76%,–
C=CC(=O)OCCOCCOC(=O)C=C,–,21.8 µM (active)
Cc1ccccc1S(=O)(=O)O,0.377%,–
c1ccc(C(O[C@H]2CCCN(CCc3ccc4c(c3)OCO4)C2)c2ccccc2)cc1,2.57% [at 42.5 µM],–
CC1=CC=C(C(C)C)CC1,0.819%,–
CCOC(=O)C(F)(F)F,-3.35%,–
CCc1c(C(=O)NN2CCCCC2)nn(-c2ccc(Cl)cc2Cl)c1-c1ccc(Br)cc1,-1.85%,–
CCN(CC)CCNC(=O)c1cc(Br)c(N)cc1OC,-3.26% [at 42.5 µM],–
